# G9a inh – blocks human histone lysine methyltransferase G9a; Q96KQ7; G9a H3K9 monomethylation, AlphaScreen, 2 h; Potency, µM (doses to about 102 µM), inactives show at the highest dose activity, negative = inhibition, hits mostly inhibitors; actives 8.8% (n = 350,000); further: on the % scale 0 is the no-effect control and ±100 the full control effect; nearly all actives have a fitted effect of over 75% in size
# Target sequence (Q96KQ7 913-1193 limits assumed): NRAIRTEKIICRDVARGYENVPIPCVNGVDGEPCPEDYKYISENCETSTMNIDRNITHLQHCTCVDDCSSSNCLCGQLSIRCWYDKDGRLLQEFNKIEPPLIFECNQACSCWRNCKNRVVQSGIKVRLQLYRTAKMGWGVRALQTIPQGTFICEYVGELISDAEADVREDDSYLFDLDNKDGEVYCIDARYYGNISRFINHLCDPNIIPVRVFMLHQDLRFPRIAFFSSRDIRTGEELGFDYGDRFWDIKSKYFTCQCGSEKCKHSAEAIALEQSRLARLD
#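 Compounds were preincubated with 20 nM G9a for 15 min, after which biotinylated H3K9 peptide (500 nM) and SAM (20 uM) started a 2 h room-temperature reaction. Monomethylated product was quantified by antibody-based AlphaScreen chemiluminescence.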
# HP1b binding inh – HP1-beta chromodomain-methylated histone interaction inhibition; P83916; AlphaScreen HP1-beta / biotin-H3K9me3 peptide binding; Potency, µM (highest dose often 114 µM), without a hit: top-dose activity change, negative = inhibition, usual class: inhibitors; actives 0.56% (n = 390,000); further: nearly all actives have a fitted effect of over 70% in size
# Target sequence (P83916 whole entry, looked up): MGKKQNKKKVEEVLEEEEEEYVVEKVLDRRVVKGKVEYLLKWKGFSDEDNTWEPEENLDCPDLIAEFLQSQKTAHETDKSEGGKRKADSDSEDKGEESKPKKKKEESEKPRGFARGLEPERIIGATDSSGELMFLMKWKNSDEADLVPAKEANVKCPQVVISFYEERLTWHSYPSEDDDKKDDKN
#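 AlphaScreen: HP1-beta (50 nM) preformed 30 min with biotin-H3(1-18)K9me3 peptide (50 nM) in PBS pH 7.4, 0.01% Tween-20. Compound added for 30 min at RT, then streptavidin donor/nickel chelate acceptor beads (10 ug/mL) for 30 min.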
# L3MBTL1 block – L3MBTL1 (human) inhibition; AlphaScreen L3MBTL1–H3K9me1 peptide binding; Potency, µM (doses to about 57.1 µM), inactives show at the top dose activity, negative = inhibition, most hits filed as inhibitors; actives 0.66% (n = 230,000); AID 485360; further: on the % scale 0 is the no-effect control and ±100 the full control effect; nearly all actives have a fitted effect of over 60% in size
#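 L3MBTL1 (50 nM) pre-complexed 30 min with biotinylated H3(1-15)K9me1 peptide (75 nM), then compounds added for 30 min at room temperature; AlphaScreen streptavidin donor/nickel chelate acceptor beads (10 ug/mL final) read after 30 min dark incubation.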
# GLS inhibitor – glutaminase GLS (human) inhibition. actives 0.21% (n = 410,000). Potency, µM (titrated, usually from 45.5 µM), without a hit: at the highest dose activity change, negative = inhibition, usual class: inhibitors. GLS enzymatic activity, qHTS titration. O94925. AID 624170; further: on the % scale 0 is the no-effect control and ±100 the full control effect
#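 Coupled fluorescence readout: glutamate oxidase/HRP/Amplex Red detect glutamate formed by hKGA from L-glutamine (1 mM solution added). Buffer 45 mM KH2PO4 pH 8.2, 0.02% Tween-20; reads at t0 and 30 min RT.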
# JMJD2A Tudor inh – JMJD2A Tudor domain (human) inhibition | AlphaScreen JMJD2A-Tudor / H3K4me3 peptide binding | AID 504339 | Potency, µM (top dose mostly 114 µM), inactives show at the highest dose activity change, negative = inhibition, most hits filed as inhibitors | O75164 | actives 4.4% (n = 390,000); further: on the % scale 0 is the no-effect control and ±100 the full control effect; nearly all actives have a fitted effect of over 50% in size
# BAZ2B block – BAZ2B (human) inhibition; Q9UIF8; AlphaScreen BAZ2B-H3K14Ac peptide displacement; Potency, µM (top dose mostly 114 µM), for the others: at the highest dose activity change, negative = inhibition, hits mostly inhibitors; actives 4.4% (n = 360,000); further: on the % scale 0 is the no-effect control and ±100 the full control effect; nearly all actives have a fitted effect of over 60% in size
#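 AlphaScreen luminescence quantifies BAZ2B engagement of H3K14Ac peptide; the protein and biotinylated peptide are both at 50 nM final, buffer PBS pH 7.4 with 0.01% Tween-20, all steps at room temperature.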
# * hit, by the source's call; ? = inconclusive; . = not tested or not shown; [ ] = dose if it differs, or a comment. Hits are enriched below; roughly 10% of the tested compounds scored in any of these assays. The call rests on the fitted dose curve; in most records, active means well fitted curve in the direction sought with a large enough effect; inconclusive means small, poorly fitted or top-dose-only effect, or another doubt; inactive means no such curve, though single readings can be large; an effect the other way counts as inactive or inconclusive. Potency means the concentration at half of the fitted maximal effect.
SMILES,G9a inh,HP1b binding inh,L3MBTL1 block,GLS inhibitor,JMJD2A Tudor inh,BAZ2B block
CCC(=O)N(Cc1cc(=O)[nH]c2ccccc12)c1cccc(C)c1,10µM*,2%,-3%,-1%,79µM*,-5%
CCn1c(SC)nc2c([nH]c3ccccc32)c1=O,4%[59 µM],42%,.,4%,-9%,-1%
c1coc(Cn2c(SCc3nc4ccccc4[nH]3)nnc2-c2cnccn2)c1,32µM*,39%,-5%,3%,?,-9%
Cc1ccc(CN2CCCN(C)CC2)c(C)c1,3.5µM*,?,-2%,-9%,3.2µM*,56µM*
CC1=C(c2ccc(C(C)C)cc2)S(=O)(=O)NC1=NCCCN1CCN(c2ccccc2F)CC1,-4%[59 µM],-1%,.,-6%,-9%,-14%
CCOc1cc(-c2nc(C)c(C(C)=O)n2O)ccc1OCC(=O)Nc1cccc(C)c1,50µM*,7%,-8%,4%,-28%,-16%
CC(=O)N1CC(C)Oc2ccc(S(=O)(=O)NC(CC(=O)O)c3ccccc3C)cc21 (configuration not stated),50µM*,34%,.,1%,-14%,-30%
OC(c1ccccc1)(c1ccccc1)c1cnc2ccccn12,.,.,.,.,-14%,.
Cc1[nH]c2ccc(C(=O)OC(C)C(=O)N(C)c3ccccc3)cc2c1C (configuration not stated),1%[0.501 µM],?,-2%,3%,?,50µM*
COc1cc(CNCc2cccs2)ccc1OCc1ccccc1,-2%[59 µM],29%,2%,-6%,-6%,7%
CC(=O)Nc1ccc(S(=O)(=O)N2C(C)CCCC2C)cc1 (configuration not stated),56µM*,25%,.,-10%,-13%,-31%
CC1=CC(C)C2(COC(c3ccc[n+](C)c3)OC2)C(C)C1 (configuration not stated),?,-5%,57%,10%,22µM*,-36%
O=C(CSc1cn(CCNC(=O)c2ccccc2)c2ccccc12)NCc1ccco1,40µM*,17%,.,2%,?,?
COc1ccc(/C=C/C(=O)NC(=S)NNC(=O)c2ccco2)cc1OC,35µM*,59%,.,13%,-12%,3%
CCCn1c2c(c(=N)c3c1CCC3)CCC2,50µM*,7%,-10%,4%,-6%,?
COc1ccc(N/C=C/C(=O)c2ccc(Cl)cc2)cc1,12%[59 µM],31%,8%,5%,-1%,-2%
Cc1cc(C)c2nc(SCC(=O)N3CC(=O)Nc4ccccc43)c(C#N)cc2c1,10µM*,46%,-7%,4%,-2%[57.1 µM],-3%
O=C(NC1CCCC1)c1ccccc1OCc1ccccc1,47%,42%,13%,-7%,30%,-2%
COc1ccccc1C1CC(c2ccco2)=NN1S(C)(=O)=O (configuration not stated),-38%,-22%,-1%,-8%,50µM*,-13%
Cc1ccn2c(Nc3ccc(F)cc3)c(-c3ccc(C)o3)nc2c1,-45%[59 µM],39%,.,-5%,-10%,-7%
C(=N\N(c1ccccc1)c1ccccc1)/c1ccc(N2CCOCC2)s1,13µM*,?,-20%,6%,?,?
CC[n+]1c(/C=C/Nc2ccccc2)sc2ccccc21,7.9µM*,19%,6%,22%,-18%,-6%
O=C(O)CCN1C(=O)/C(=C/c2ccc(-c3nc4ccccc4s3)o2)SC1=S,?,?,-19%,?,6.3µM*,3.5µM*
CCc1ccccc1NC(=O)CN1C(=O)C2CCCN2c2ccc(S(=O)(=O)N(CC)CC)cc21 (configuration not stated),?,10%,.,-2%,-3%,-3%
CCC(=O)N1CCc2cc(Br)cc(S(=O)(=O)CCC(=O)NCCc3cccc(C)c3)c21,-7%[59 µM],6%,.,-11%,-9%,0%
SMILES,G9a inh,HP1b binding inh,L3MBTL1 block,GLS inhibitor,JMJD2A Tudor inh,BAZ2B block
Cc1cc(C)n(C(=O)CNC(=O)c2ccco2)n1,71µM*,20%,5%,-1%,-24%,3%
Cc1ccc2c(=O)cc(C(=O)Nc3sc4c(c3C(=O)NCC3CCCO3)CCC4)oc2c1 (configuration not stated),-32%[59 µM],7%,.,-3%,-22%,-14%
O=C(NNC(=O)C12CC3CC(CC(C3)C1)C2)c1ccccn1,.,19%,9%,5%,-6%,6%
CC(C)(C)n1cnc2cc(NCc3ccccc3Cl)ccc21,16µM*,?,.,-10%,40µM*,32µM*
Cc1cc2c(s1)c1cnn(Cc3c(F)cccc3F)c(=O)c1n2C,.,.,.,.,-18%,.
CC=CC1=C(C(=O)O)N2C(=O)[C@H](NC(=O)[C@H](N)c3ccc(O)cc3)[C@@H]2SC1,?,.,.,24%,.,.
Cc1ccc(C(C)C)c(OCCNCCc2ccccc2)c1,.,?,-10%,0%,25µM*,?
COc1cccc(Nc2nc(NCC3CCCO3)c3ccccc3n2)c1 (configuration not stated),45µM*,-6%,.,0%,-35%,-31%
C#CCOCCOCCOCCNc1nc(N2CCN(C(=O)[C@H](CCC(=O)O)n3cc([C@@H](N)CCCCN)nn3)CC2)nc(N2CCN(C(=O)[C@H](CCC(=O)O)n3cc([C@@H](N)CCCCN)nn3)CC2)n1,.,-9%,?,-2%,56µM*,.
COc1ccc(CN2C(=O)/C(=C/c3ccc(-c4ccc(Cl)c(C(=O)O)c4)o3)SC2=S)cc1,32µM*,.,.,.,.,?
CCOc1ccc(C2=NC(c3ccc(OC)cc3)=Nc3ccc(Cl)cc3N2)cc1,-8%[59 µM],5%,.,3%,-31%,-12%
Cc1cc2c(cc1S(=O)(=O)CCC(=O)N1CCN(c3ccccc3)CC1)OCC(=O)N2,-4%[59 µM],32%,.,8%,-3%,-16%
CS(=O)(=O)c1ccc(Cl)c(NC(=O)C2CC(=O)N(Cc3ccccc3)C2)c1 (configuration not stated),15%[59 µM],-24%,.,-28%,89µM*,?
Cc1csc(NC(=O)c2cnc3ccccc3n2)n1,45µM*,-25%,.,5%,-34%,-25%
COc1cccc(C2CC(=O)Nc3c2c(=O)n(C)c2nc4ccccc4n32)c1 (configuration not stated),6%[59 µM],31%,.,-1%,-8%,-5%
CC[C@]12c3[nH]c4ccccc4c3CCN1C(=O)C(CC(=O)NCc1ccco1)C[C@@H]2C(=O)N1CCN(C(=O)c2ccco2)CC1 (some centres not stated),.,7%,0%,3%,-24%,.
Cc1ccc(N/N=C(\C#N)C(=O)c2ccsc2)cc1,?,-17%,-4%,17%,35µM*,?
COc1cc(C(CCN2CCOCC2)c2c(OC)cc(OC)c3ccc(=O)oc23)cc(OC)c1OC (configuration not stated),-6%[59 µM],.,.,.,.,.

# Source: PubChem (National Center for Advancing Translational Sciences (NCATS))
